Potency data for 99 compounds are collected here from PubChem BioAssay AID485364 (National Center for Advancing Translational Sciences (NCATS), 2010).

Among all 360,000 compounds or so, about 11,000 (3.1%) were called active. Where a call stands in place of a potency, no number is given. About 4% were inconclusive and are not listed. Calls come from the whole dose curve; as a rule, active = well fitted inhibition curve with a large enough effect; inconclusive = small, poorly fitted or top-dose-only effect; inactive = no such curve, though single readings can be large or run the other way. Only a selection was taken, and actives are over-represented in it overall.
Potency is the fitted concentration of half-maximal effect.

The target of the test is Schistosoma mansoni thioredoxin glutathione reductase (TGR) (UniProt Q962Y6). Put plainly: qHTS Assay for the Inhibitors of Schistosoma Mansoni Peroxiredoxins. Note: nearly all actives have a fitted effect of over 60% in size. Conditions: purified TGR, DTNB reduction, TNB absorbance 405 nm; series mostly up to 114 µM. In a few lines: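 TGR 20 nM + NADPH 100 uM (dispensed conc.), cpd preinc 15 min RT; start with NADPH (500 uM addition) then DTNB (15 mM addition). Kinetic TNB absorbance, 405 nm filter. Four-parameter Hill fit across titration.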
For orientation: Quantitative high-throughput screening tests each substance at several concentrations.
For the compound `CCc1ccc(Nc2ncc3c(n2)CC(c2ccco2)CC3=O)cc1` (centres undefined), the Potency is 39.8 µM (active).

As for `CCOc1ccccc1CNC(=O)c1ccc2c(c1)nc1n2CCC(C)C1` (centres undefined), the Potency entry was “inactive”.

With `CCOC(=O)c1ccc(-c2ccc(/C=C(\C#N)C(=O)Nc3ccc(C)cc3)o2)cc1`, the Potency entry is “inactive”.

For `CCOC(=O)c1sc(NC(=O)/C=C/c2ccc(C(C)C)cc2)c(C(=O)OCC)c1C`, the Potency result was “inactive”.

On to `CCOc1ccc(CN2CCN(Cc3c[nH]c4ccccc34)CC2)cc1`, for which the Potency result was “inactive”.

For `Cc1cccn2c(=O)c3cc(C#N)c(=O)n(CCCN4CCOCC4)c3nc12`, the Potency is 25.1 µM (active).

In the case of `COc1ccc(S(=O)(=O)c2c(Nc3ccc(C)cc3)sc(C(=O)c3ccc(C)cc3)c2N)cc1`, the Potency result is “inactive”.

For `CCOC(=O)C1CCN(c2csc3ccc(C)cc3c2=O)CC1`, the Potency result was “inactive”.

Turning to `Cc1ccc(S(=O)(=O)N(CC(=O)Nc2ccc(Cl)cc2Cl)c2ccccc2C)cc1`, the Potency result is “inactive”.

For the compound `O=C(CN1C(=O)COc2ccc(Cl)cc21)Nc1ccc(N2CCOCC2)cc1`, the Potency entry is “inactive”.

With `Cc1cc(C(=O)NC2CCCc3c2cnn3-c2cccc(C)c2C)c(C)o1` (centres undefined), the Potency is 35.5 µM (active).

As for `CC(=O)Nc1ccc(S(=O)(=O)N2CCSCC2)cc1`, the Potency result was “inactive”.

As to `Cc1ccccc1CN1C[C@@H]2C[C@@H](c3ccc4nsnc4c3)N3CCC[C@@]23C1=O`, the Potency result is “inactive”.

Turning to `Cc1ccc(-c2c3c(=O)n(C)c(=O)n(C)c3cn2-n2cnnc2)cc1`, the Potency was 39.8 µM (active).

In the case of `CCOc1ccc(NC(=O)CC2C(=O)N(c3cccc(OC)c3)C(=O)N2C2CCCCC2)cc1` (centres undefined), the Potency entry was “inactive”.

As to `CN1CCN(c2oc(-c3ccc(COc4ccc(Cl)cc4)o3)nc2C#N)CC1`, the Potency entry is “inactive”.

`Cc1cccc(CSc2nc3ccncc3n2CC(=O)N(C)C2CCCCC2)c1`: the Potency result is “inactive”.

For `Cc1cc(N=Nc2ccc3ccccc3c2)ccc1O`, the Potency entry is “inactive”.

Consider `COCc1cc(C(C)=O)ccc1OC`, for which the Potency entry is “inactive”.

As for `Cc1nccn1CCCNC(=O)CC1C(=O)NCCN1Cc1ccc(Cl)c(F)c1` (centres undefined), the Potency result is “inactive”.

Consider `CC(C)(C)c1ccc(C(=O)NCC(c2ccco2)S(=O)(=O)c2ccc(F)cc2)cc1` (centres undefined), for which the Potency is 11.2 µM (active).

In the case of `COc1cccc(N2CC(NC(=O)/C=C\c3ccccc3)CC2=O)c1` (centres undefined), the Potency entry was “inactive”.

Turning to `CC(C)c1ccc(NC(=O)C2CCN(c3nc(-c4ccc(C(C)C)cc4)no3)CC2)cc1`, the Potency result is “inactive”.

Take `COc1ccc(N2C(=O)CC(N3CCC(C(N)=O)CC3)C2=O)cc1` (centres undefined): the Potency was 14.1 µM (active).

For `COc1ccc(N2CCN(S(=O)(=O)c3ccc4c(c3)NC(=O)C(C)C(=O)N4)CC2)cc1` (centres undefined), the Potency entry was “inactive”.

On to `CCOC(=O)CSc1nc(C)c(Oc2ccc(Cl)cc2Cl)c(=O)[nH]1`, for which the Potency result was “inactive”.

As for `COc1ccc(OC)c(-c2csc(-c3c(N)c(C(=O)c4ccccc4)n4ccccc34)n2)c1`, the Potency entry was “inactive”.

As to `CCN(CC(=O)Nc1c(F)cccc1F)C(=O)c1ccc(Sc2nncn2C)c([N+](=O)[O-])c1`, the Potency entry was “inactive”.

Regarding `C=CCNc1cnn(-c2ccc(C)cc2)c(=O)c1Cl`, the Potency result is “inactive”.

Regarding `COc1ccc(-c2nc(CS(=O)CC(=O)N3CCc4ccccc4C3)c(C)o2)cc1` (centres undefined), the Potency was 2 µM (active).

Consider `Cc1ccc(C)c(N2CCN(S(=O)(=O)c3ccc4c(c3)C(C(C)C)C(=O)N4)CC2)c1` (centres undefined), for which the Potency result is “inactive”.

As for `COc1ccc(-c2onc(C)c2C)cc1S(=O)(=O)NCC1CCN(Cc2cccc(F)c2)CC1`, the Potency entry was “inactive”.

Consider `COc1ccc(CN2C(=O)C(C)S/C2=N/N=C/c2ccco2)cc1` (centres undefined), for which the Potency entry is “inactive”.

As for `COc1ccc(Cl)cc1NC(=O)C(C)Sc1nc2c(c(=O)[nH]1)CCCC2` (centres undefined), the Potency result is “inactive”.

As for `COc1ccc(OC)c(NC(=O)CSc2nc3ccccc3nc2N2CCCCC2)c1`, the Potency result was “inactive”.

Take `O=C(/C=C/Sc1ncn[nH]1)c1ccc(Cl)cc1`: the Potency is 0.794 µM (active).

For `CCOC(=O)c1cc2c(=O)n3ccccc3nc2n(CCCOC)c1=NC(=O)C(C)Oc1ccccc1` (centres undefined), the Potency result was “inactive”.

Take `CC(=O)Nc1ccc(NC(=O)CCCc2nc(-c3ccc(C(C)(C)C)cc3)no2)cc1`: the Potency result is “inactive”.

In the case of `Cc1ccc(NC(=O)O/N=C/c2cccc([N+](=O)[O-])c2)cc1`, the Potency result was “inactive”.

Take `Cc1c(Cl)cccc1NC(=O)Nc1ccc(C(=O)N2CCCC2)cc1`: the Potency entry was “inactive”.

For `Cc1cc(C)cc(OCC(=O)Nc2nc(-c3ccc(F)cc3)ns2)c1`, the Potency result was “inactive”.

With `CC(C)(C)C1C/C(=C/c2ccco2)C(=O)/C(=C/c2ccco2)C1` (centres undefined), the Potency is 39.8 µM (active).

With `C=CCn1c(SCC(=O)NCC2CCCO2)nc2sc(C)c(C)c2c1=O` (centres undefined), the Potency result was “inactive”.

`O=C(COC(=O)c1cnc(Cl)c(Cl)c1)NCc1ccco1`: the Potency result is “inactive”.

With `O=C(CCCN1C(=O)/C(=C/c2cccs2)SC1=S)Nc1ccc(O)cc1`, the Potency entry is “inactive”.

As for `COc1ccc(CNC(=O)COC(=O)/C=C/c2ccc(S(=O)(=O)N3CCOCC3)cc2)cc1`, the Potency entry is “inactive”.

For `Cc1cccc(N2CCN(C(=O)c3cc4c(=O)oc5ccccc5c4s3)CC2C)c1` (centres undefined), the Potency entry was “inactive”.

Turning to `Cc1ccc(C)c(N2CCN(CCCNC(=O)Nc3ccc(Cl)cc3)CC2)c1`, the Potency result is “inactive”.

Regarding `Cc1cc(C)nc(S/C=C/C(=O)c2ccccc2)n1`, the Potency is 1.12 µM (active).

Regarding `N#Cc1ccccc1Cn1cnc2nc3c(cc2c1=O)CCCC3`, the Potency result was “inactive”.

`CCOc1ccc(OCC)c(NC(=O)c2c(C)nn(-c3ccccc3)c2-n2cccc2)c1`: the Potency entry was “inactive”.

For `Cc1cccn2c(=O)c(C=O)c(Nc3ccc(S(N)(=O)=O)cc3)nc12`, the Potency entry was “inactive”.

For `COc1cc(/C=N/O)cc(Br)c1OS(=O)(=O)c1ccc(C)cc1`, the Potency entry is “inactive”.

`COc1cc(C(=O)Nc2ccc(OCc3cc(=O)n4cc(C)sc4n3)cc2)cc(OC)c1OC`: the Potency entry is “inactive”.

As for `COc1ccc(CCNC(=O)CCc2c(C)nc3c(c(C)nn3-c3ccc(C)c(C)c3)c2C)c(OC)c1OC`, the Potency result was “inactive”.

Turning to `Cc1ccc(N2C(=O)CC(Sc3ncn[nH]3)C2=O)cc1` (centres undefined), the Potency was 0.447 µM (active).

Take `COc1ccc(NC(=O)CCCc2nnc3n(CCC(C)C)c(=O)c4sccc4n23)c(OC)c1`: the Potency result is “inactive”.

Turning to `CCOc1ccc(C2c3[nH]c4ccccc4c3CCN2Cc2cccn2-c2ncccn2)cc1` (centres undefined), the Potency result is “inactive”.

Consider `Cc1ccc(NC(=O)Nc2sc3nc4n(c(=O)c3c2C)CCC(C)CC4)c(Cl)c1` (centres undefined), for which the Potency result is “inactive”.

In the case of `CCOc1ccc(C(=O)/C=C/c2cn(CC(O)CN3CCCCCC3)c3ccccc23)cc1` (centres undefined), the Potency result is “inactive”.

On to `Cc1ccccc1-n1nc(C)c2c1N=C1C(Cl)=CC(Cl)=CN1C2c1ccc(C(=O)O)cc1` (centres undefined), for which the Potency was 35.5 µM (active).

Consider `O=C1c2cccc(OCC(=O)N3N=C(c4cccs4)CC3c3ccc(F)cc3)c2CCN1Cc1ccccc1` (centres undefined), for which the Potency entry is “inactive”.

`O=C(O)c1ccc(COc2c(F)c(F)cc(F)c2F)o1`: the Potency was 35.5 µM (active).

`O=C(N/N=C/C=C/c1ccco1)c1cccs1`: the Potency was 3.55 µM (active).

Regarding `Cc1ccc(Cn2cc(CCC(=O)NCc3ccc(OC(C)C)cc3)c3ccccc32)cc1`, the Potency result is “inactive”.

Turning to `COc1ccc(CCNC(=O)CCCn2c(=O)c3ccccc3n(Cc3ccc(F)cc3Cl)c2=O)cc1OC`, the Potency entry was “inactive”.

As for `CCOc1cccc(-c2nn3c(-c4ccccn4)nnc3s2)c1`, the Potency entry is “inactive”.

In the case of `Cc1ccc(NC(=O)c2oc3ccccc3c2NC(=O)Cc2cccs2)cc1`, the Potency result was “inactive”.

`CCOC(=O)c1ccc(CSc2nnc3cc(C)c4ccccc4n23)cc1`: the Potency entry is “inactive”.

Consider `CC1(C)CC(=O)C/C(=N\NC(=O)c2cccs2)C1`, for which the Potency entry is “inactive”.

In the case of `COc1ccc(OC)c(NC(=O)C2CCCN(S(=O)(=O)c3ccc4c(c3)CCCC(=O)N4)C2)c1` (centres undefined), the Potency result was “inactive”.

For the compound `Cc1ccc(-n2nc(C)c(/C=N/NC(=O)c3cccs3)c2Cl)cc1`, the Potency entry is “inactive”.

On to `COC(=O)C1=C(c2ccc(F)cc2OCc2ccccc2)C[C@@H]2CC[C@H]1N2C(=O)NCc1ccc(OC)c(OC)c1`, for which the Potency entry was “inactive”.

For the compound `CCCNC(=O)C1CCC(Cn2c(=O)c3sccc3n(Cc3ccccc3F)c2=O)CC1` (centres undefined), the Potency result is “inactive”.

As for `Cc1cccc(OP(=O)(Nc2c(C)n(C)n(-c3ccccc3)c2=O)Oc2cccc(C)c2)c1`, the Potency result is “inactive”.

Consider `COc1ccc(Br)cc1CNC(=O)c1cc(=O)[nH]c2ccc(S(=O)(=O)N3CCCC3)cc12`, for which the Potency entry was “inactive”.

As for `CNC(=O)CN1C(=O)c2cccnc2Sc2ccccc21`, the Potency result was “inactive”.

For `Cc1cc(NC(=O)CN2CCCC(C)C2)n(-c2nc3ccccc3s2)n1` (centres undefined), the Potency was 12.6 µM (active).

Consider `CCOc1ccc(NC(=O)CN(Cc2ccccc2)S(=O)(=O)c2ccc(Cl)cc2)cc1`, for which the Potency entry is “inactive”.

As for `O=C(c1ccco1)N1CCN(C(=S)Nc2cc(F)cc(F)c2)CC1`, the Potency entry was “inactive”.

With `C/C(=N/OC(=O)c1c(-c2c(F)cccc2Cl)noc1C)c1cnccn1`, the Potency entry is “inactive”.

`O=C(Nc1ccccc1-c1ccccc1)c1cccs1`: the Potency entry is “inactive”.

With `Cc1cccc(N(C)C(=O)CS(=O)(=O)c2cccc3nsnc23)c1`, the Potency entry is “inactive”.

As to `CCOc1ccc(N(CC)S(=O)(=O)N2CCCC(C(=O)Nc3ccc(C(C)=O)cc3)C2)cc1` (centres undefined), the Potency entry was “inactive”.

On to `COc1ccc(-c2onc(C)c2C)cc1S(=O)(=O)NCc1cccs1`, for which the Potency entry was “inactive”.

`CNCC(O)c1ccc(O)c(O)c1` (centres undefined): the Potency was 44.7 µM (active).

`CCOC(=O)CN1C(C(=O)c2ccccc2)=C(OC(=O)C(C)(C)C)c2ccccc2S1(=O)=O`: the Potency entry is “inactive”.

With `CCc1ccc(S(=O)(=O)Nc2cc3c(cc2N2CCCCC2)n(C)c(=O)c(=O)n3C)cc1`, the Potency is 50.1 µM (active).

Turning to `COC(=O)c1cnc(N2CCN(c3ccccc3OC)CC2)c2ccccc12`, the Potency entry is “inactive”.

In the case of `Brc1ccc(C2=CC(c3ccco3)n3ncnc3N2)cc1` (centres undefined), the Potency is 17.8 µM (active).

On to `Cc1c(Cl)cccc1NC(=O)CCS(=O)(=O)c1ccc2c(c1)oc(=O)n2C`, for which the Potency entry is “inactive”.

With `COc1cccc2c1cc1c(=O)n(CC(=O)N3CCN(c4ccccc4)CC3)nc(C)n12`, the Potency result is “inactive”.

For `Cc1cc(C)cc(NC(=O)CCCc2nc(-c3ccccc3Cl)no2)c1`, the Potency entry was “inactive”.

In the case of `COc1ccc(/C=C(\C#N)c2c[nH]c3ccccc23)cc1`, the Potency was 14.1 µM (active).

In the case of `O=C(CCS(=O)(=O)c1ccccc1)NC1CCCC1`, the Potency result is “inactive”.

Regarding `CC1=C(C)CC(C(=O)NC(C)CCc2ccccc2)C(C(=O)O)C1` (centres undefined), the Potency entry is “inactive”.

Consider `CCOc1ccc(CNC(=O)c2cc(=O)[nH]c3ccc(S(=O)(=O)N4CCCCC4)cc23)cc1`, for which the Potency result was “inactive”.

For the compound `O=C(C1CC(=O)N(c2ccc(F)cc2)C1)N1CCN(c2ccccc2)CC1` (centres undefined), the Potency entry was “inactive”.

Regarding `CC(=O)Nc1ccc(S(=O)(=O)N2CCN(c3ccccc3)CC2)cc1`, the Potency entry was “inactive”.
